This is a sample that favours compounds with a hit; in the whole collection about 12% have one here.
ROMK primary = ROMK potassium channel modulators, primary screen, cell-based, thallium flux, MLSMR library; ATP-sensitive inward rectifier potassium channel 1 (Homo sapiens), P48048; Tet-inducible ROMK, thallium flux fluorescence; actives lie on both sides; B-score at 10 µM; actives 2% (n = 130,000);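 active = signal ratio slope over the read window, or its plate-corrected B-score, at least 3 SD from the plate mean, either direction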;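 note: B-score of the F/F0 ratio slope over 7 to 12 s after thallium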
KCC2 mod = KCC2 cotransporter modulators, thallium flux, primary screen, cell-based, HEK293 KCC2, FluoZin-2 fluorescence, MLSMR. Solute carrier family 12 member 5 (Homo sapiens), Q9H2X9. KCC2 cells, thallium flux FluoZin-2 fluorescence. B-score of Tl+ flux slope (higher = more flux/activation; lower = inhibition) at 10 µM. actives 2.2% (n = 190,000). AID 1456, 2008;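 active = thallium flux slope and its plate-corrected score both differing from the plate sample mean at a set confidence after two filtering rounds, in either direction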;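 note: slope of fluorescence scaled to starting intensity during 10 to 20 s after thallium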
Target sequence (Q9H2X9 whole entry, looked up): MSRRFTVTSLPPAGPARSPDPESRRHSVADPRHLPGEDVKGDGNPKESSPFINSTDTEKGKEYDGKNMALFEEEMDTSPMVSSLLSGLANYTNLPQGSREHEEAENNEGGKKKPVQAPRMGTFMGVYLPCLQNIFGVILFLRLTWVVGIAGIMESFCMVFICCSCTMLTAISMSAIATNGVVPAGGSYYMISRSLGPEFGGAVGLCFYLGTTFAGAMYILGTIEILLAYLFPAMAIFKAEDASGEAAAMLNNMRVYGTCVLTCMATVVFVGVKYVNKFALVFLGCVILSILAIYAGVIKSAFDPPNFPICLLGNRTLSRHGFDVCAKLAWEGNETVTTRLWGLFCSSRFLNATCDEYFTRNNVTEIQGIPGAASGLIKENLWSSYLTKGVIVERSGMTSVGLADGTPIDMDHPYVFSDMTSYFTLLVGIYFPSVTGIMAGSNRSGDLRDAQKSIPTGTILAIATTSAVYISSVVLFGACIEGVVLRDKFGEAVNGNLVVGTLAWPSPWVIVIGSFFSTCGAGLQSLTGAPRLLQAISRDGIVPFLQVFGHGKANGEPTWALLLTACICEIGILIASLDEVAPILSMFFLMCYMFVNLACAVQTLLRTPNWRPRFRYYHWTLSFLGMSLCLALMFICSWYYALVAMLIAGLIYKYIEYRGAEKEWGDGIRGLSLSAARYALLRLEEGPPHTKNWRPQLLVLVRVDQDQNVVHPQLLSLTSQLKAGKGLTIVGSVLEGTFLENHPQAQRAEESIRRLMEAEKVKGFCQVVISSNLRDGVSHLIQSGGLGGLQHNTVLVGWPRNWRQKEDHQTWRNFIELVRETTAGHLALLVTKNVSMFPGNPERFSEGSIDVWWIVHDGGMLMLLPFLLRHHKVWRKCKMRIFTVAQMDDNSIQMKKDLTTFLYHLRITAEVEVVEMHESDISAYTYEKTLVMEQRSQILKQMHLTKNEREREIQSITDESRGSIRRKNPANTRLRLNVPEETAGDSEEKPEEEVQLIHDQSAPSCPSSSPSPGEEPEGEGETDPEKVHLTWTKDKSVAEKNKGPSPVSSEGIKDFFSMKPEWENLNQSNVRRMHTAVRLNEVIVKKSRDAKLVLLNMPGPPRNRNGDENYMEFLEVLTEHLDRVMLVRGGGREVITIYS
WT yeast gro inh = growth inhibition of WT strain, primary screen, mitochondrial fusion inhibitor project, WT and mutant strains, chemical genetic. mitochondrial fusion phenotypic screen. inhibition, % at 10 µM. actives 2.1% (n = 190,000). AID 1362, 2008; in the data active = inhibition above about 58%; tested in S. cerevisiae
Calpain2 inh = inhibitors of pig calpain II, primary screen, biochemical, fluorogenic peptide substrate, 1536-well; inhibition, % at 16 µM; actives 0.37% (n = 220,000); purified calpain II, 30 min;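 active = inhibition above about 50%, limit read from the data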
L major viab = Leishmania major promastigote growth inhibition, primary screen; Leishmania major promastigotes, resazurin fluorescence viability; inhibition, % at 10 µM; actives 9% (n = 200,000); in the data active = inhibition above about 50%;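 note: promastigotes grown with compound for 44 hours at 28 °C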
L major 1uM = Leishmania major promastigote growth inhibition, confirmation, 1 µM repeat of primary hits; inhibition, % at 1 µM; shares compounds with L major viab; actives 13% (n = 1,100); L. major promastigote growth, resazurin fluorescence, 48 h;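 active = inhibition above about 50% in both repeat tests, limit read from the data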
An asterisk follows results filed as active; i = inactive; . = not tested or not shown.

SMILES	ROMK primary	KCC2 mod	WT yeast gro inh	Calpain2 inh	L major viab	L major 1uM
Cc1nc2ccccc2nc1OCc1ccccc1	.	-1.13	6.5	-1.6	-7.2	.
COc1ccc(C2=NN(c3nc4ccccc4s3)C(=O)/C2=C\N(C)C)cc1	0.109	0.173	4.1	-4.2	53.9*	-17.6
Cc1c(NC(=O)OC(C)C)sc(=S)n1C	.	0.225	-6.5	-4.1	96.7*	10.1
S=c1[nH]nc(-c2cc(-c3ccccn3)nc3ccccc23)o1	.	-0.533	.	-13.7	.	.
FC(F)Oc1ccc(/C=N/c2c(-c3ccc(OC(F)F)cc3)nc3n2CCS3)cc1	0.178	-1.45	-1.5	-13.1	72.3*	21.8
COC(=O)c1ccccc1NC(=O)COC(=O)C1CCCCC1	.	0.552	.	17.2	.	.
COc1ccc(CC(=O)NC(C)c2nnc(SCC(=O)c3ccc(Br)cc3)n2C)cc1 (configuration not stated)	.	0.494	-5.2	-52.1	74.8*	-3.9
CCC(C)C(NC(=O)C1CCC(C)CC1)C(=O)Nc1ccc(OC)cc1OC (configuration not stated)	-0.508	-0.269	7.4	19.5	14.8	.
O=C1CC(NCc2ccc3c(c2)OCO3)C(=O)N1Cc1ccc2c(c1)OCO2 (configuration not stated)	-1.93	.	-1.5	13.9	-6.9	.
O=C(CSCc1ccc(Cl)cc1)N/N=C/c1ccco1	1.27	-0.475	10.3	-22.7	5.2	.
Cc1ccc(S(=O)(=O)N[C@H](C(=O)OCn2nnc3ccccc3c2=O)C(C)C)cc1	0.477	-0.112	0.2	6.2	67.4*	-8.3
O=C(Oc1coc(CSc2ncccn2)cc1=O)c1cccs1	-0.0145	0.126	-3.8	-10.9	-2.2	.
COC(=O)c1cn(C(=O)c2ccccc2Cl)c2ccccc12	-1.93	-0.427	26.6	-2.5	6.9	.
O=C(Nc1nc2ccccc2[nH]1)c1cccs1	1.38	0.511	2.9	-3.1	29.1	.
COc1cccc(/C=N/NC(=O)c2ccc(=O)[nH]n2)c1O	-0.254	0.326	.	-8.9	.	.
CCOc1ccccc1NC(=O)C(=O)N/N=C/c1cc(Br)ccc1O	0.382	0.225	-4.2	-45.4	99.8*	-37.9
COC(=O)c1ccc2c(c1)N(Cc1cc(C)ccc1C)C(=O)c1ccccc1S2=O (configuration not stated)	-0.161	-0.602	4.8	-4.4	-4.2	.
COc1ccc([N+](=O)[O-])cc1NC(=O)CN(C)S(=O)(=O)c1ccccc1	0.351	-1.18	-5.1	3.2	3.9	.
Cc1c(-c2ccccc2)c(P(=O)(N2CCOCC2)N2CCOCC2)c2ccccn12	.	0.0234	-2.1	i	55.0*	-4.5
COc1ccc(/C=C2\CN(Cc3ccccc3)C/C(=C\c3ccc(OC)cc3OC)C2=O)c(OC)c1	.	-1.69	1.3	-21.0	71.3*	-1.8
O=C(Nc1cc(S(=O)(=O)N2CCCC2)ccc1OCC(F)(F)F)c1ccccc1F	-0.0434	2.01	3.0	-16.4	-5.3	.
CNC(=S)Nc1ccc(C(N)=O)cc1	0.798	0.128	-3.8	18.0	-6.3	.
Cc1ccc(CNC(=O)c2ccc(S(=O)(=O)Nc3c(C)n(C)n(-c4ccccc4)c3=O)cc2)cc1	.	0.0939	.	-14.2	.	.
CCOC(=O)c1oc2ccc(CNC(C)(C)C)c(Cl)c2c1C	-3.13	0.581	14.5	-6.6	99.0*	7.8
Cc1ccn2cc(C34CC5CC(CC(C5)C3)C4)nc2c1	-1.25	0.0805	22.3	-29.3	60.4*	20.8
SMILES	ROMK primary	KCC2 mod	WT yeast gro inh	Calpain2 inh	L major viab	L major 1uM
O=c1[nH]c2cc(NCCO)c([N+](=O)[O-])cc2[nH]1	-0.255	0.188	-14.0	-18.1	1.4	.
CN(C)c1ccc(C2Nc3ccccc3C(=O)N2CCCN2CCOCC2)cc1 (configuration not stated)	.	1.09	.	-17.4	.	.
ClCc1nnc(-c2cc3c(s2)CCCC3)o1	-1.99	0.804	-3.9	-12.0	98.2*	6.8
CN(C)CCCC(C)(O)C(Cc1ccccc1)c1ccccc1 (configuration not stated)	-0.9	.	-2.1	-4.2	85.8*	-11.9
C=CCSC1=NN2CCS(=O)(=O)N=C2S1	0.293	1.69	-13.8	-15.1	100.1*	-8.4
CCN1/C(=C/C=C/c2oc3ccc4ccccc4c3[n+]2CC)Oc2ccc3ccccc3c21	.	.	76.2	26.6	100.4*	101.2*
COc1cc2c(C#N)c(N3CCN(c4ccccc4OC)CC3)nc(N)c2c(N)n1	.	-2.32	3.0	-213.2	73.2*	33.2
